Results taken from PubChem BioAssay (NCATS).
Records with an inconclusive call do not appear. Calls of active or inactive are those of the source. The call rests on the fitted dose curve; in most records, active means well fitted curve in the direction sought with a large enough effect; inconclusive means small, poorly fitted or top-dose-only effect, or another doubt; inactive means no such curve, though single readings can be large; an effect the other way counts as inactive or inconclusive.

Columns and labels:
[1] = target: Phospholipid hydroperoxide glutathione peroxidase GPX4 (Homo sapiens) (UniProt P36969); test: Primary qHTS Assay for Inhibitors of Recombinant Selenoprotein Glutathione Peroxidase 4 (GPX4) (AID 1845192); further: nearly all actives have a fitted effect of over 65% in size; further: potency means the concentration at half of the fitted maximal effect
Outline: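 GR-coupled assay: recombinant GPX4 preincubated 30 min with compound at room temperature; final 200 nM GPX4, 1 mM GSH, 0.5 mM cumene hydroperoxide, 0.5 mM NADPH, 100 nM GR, 0.01% BSA, pH 7.5 Tris. NADPH fluorescence (340/450 nm) read at 0 and 15 min.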

[2] = target: Luciferin 4-monooxygenase (Photinus pyralis) (UniProt P08659); test: Primary firefly luciferase (FLuc) qHTS assay for identification of artifact compounds. (AID 1845220); further: nearly all actives have a fitted effect of over 60% in size; further: potency means the concentration at half of the fitted maximal effect
Outline: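 D-luciferin and ATP (10 uM each, final) in Tris acetate buffer pH 7.6 were incubated with compounds for 15 min at room temperature. The reaction was started with 10 nM Photinus pyralis luciferase and luminescence read after 5 min. Percent inhibition was fitted to a 4-parameter Hill equation.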

[3] = tested on: Nanoluciferase (engineered Oplophorus gracilirostris luciferase); test: Primary Nanoluciferase (NLuc) qHTS assay for identification of artifact compounds. (AID 1845222); further: series mostly up to about 54 µM
Outline: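 Diluted conditioned medium from NLuc-expressing S16 cells treated with compounds for 15 min at room temperature, then Nano-Glo substrate added; luminescence read after 5 min. Percent inhibition versus no-enzyme and DMSO controls fitted to 4-parameter Hill equation.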

[4] = Primary redox qHTS assay for identification of artifact compounds. (AID 1845223)
Outline: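 Amplex Red (25 uM) and HRP (250 mU/mL) in HBSS, with compounds for 15 min, then 250 uM DTT for 30 min, room temperature, dark. Fluorescence 525/598 nm read; normalized to DMSO and 10 uM DA3003; Hill fit.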

Measured: Potency

Sequence of Phospholipid hydroperoxide glutathione peroxidase GPX4 (Homo sapiens) (P36969 whole entry, looked up): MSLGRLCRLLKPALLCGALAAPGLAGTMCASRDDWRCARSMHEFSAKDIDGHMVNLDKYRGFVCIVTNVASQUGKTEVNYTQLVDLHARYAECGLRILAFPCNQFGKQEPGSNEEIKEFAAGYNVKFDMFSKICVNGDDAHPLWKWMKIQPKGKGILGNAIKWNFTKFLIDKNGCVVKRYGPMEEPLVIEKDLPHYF

c1cc(OCCCN2CCCCC2)ccc1CN1CCCCC1
inactive: [1] | [2] | [3] | [4]

COc1cc(O)cc(/C=C/c2ccc(O[C@@H]3O[C@H](CO)[C@@H](O)[C@H](O)[C@H]3O)cc2)c1
inactive: [1] | [2] | [3] | [4]

C=C(C)C(=O)OC1CC2(C)OC(=CC2=O)C(=C)CC2OC(=O)C(COC)C12 (stereo not given)
active: [2] 10.5 µM
inactive: [1] | [3] | [4]

C=CC(C)(C)c1[nH]c2cc3c(cc2c1CC1NC(=O)C2=CCCN2C1=O)C=CC(C)(C)O3 (stereo not given)
inactive: [1] | [2] | [3] | [4]

OCC(CO[C@@H]1O[C@H](CO)[C@@H](O)[C@H](O)[C@H]1O)c1ccc2c(c1)OCO2 (stereo not given in full)
inactive: [1] | [2] | [3] | [4]

COC(=O)C1=COC(OC2OC(CO)C(O)C(O)C2O)C2C1C=CC2(O)CO (stereo not given)
inactive: [1] | [2] | [3] | [4]

C=CC1C(OC2OC(CO)C(O)C(O)C2O)OC=C2C(=O)N3C(C(=O)O)Cc4c([nH]c5ccccc45)C3CC21 (stereo not given)
inactive: [1] | [2] | [3] | [4]

CC(C)O[C@@H]1O[C@H](CO)[C@@H](O)[C@H](O)[C@H]1O
inactive: [1] | [2] | [3] | [4]

C=C1C[C@]23C[C@H]1CC[C@H]2C1=C[C@H]2OC(=O)[C@@](C)([C@H]1[C@@H]3C(=O)O)[C@H]2O
inactive: [1] | [2] | [3] | [4]

Cc1onc(C(=O)N2CCN(C(c3ccc(Cl)cc3)c3ccc(Cl)cc3)CC2)c1[N+](=O)[O-]
inactive: [1] | [2] | [3] | [4]

COc1ncc(Nc2ncc([C@@H](C)N3CCN(S(C)(=O)=O)CC3)cc2-c2nc(C)nc(N)n2)cc1F
inactive: [1] | [2] | [3] | [4]

COc1cc2c(cc1OC)[C@@H]1[C@H](O)[C@@H](OC)C=C3CCN(C2)[C@H]31
inactive: [1] | [2] | [3] | [4]

COc1ccc(/C=C\C(=O)O)c(O[C@@H]2O[C@H](CO)[C@@H](O)[C@H](O)[C@H]2O)c1
inactive: [1] | [2] | [3] | [4]

OC1CCC(Nc2ncc3nc(Nc4c(F)cc(F)cc4F)n([C@H]4CCOC4)c3n2)CC1 (stereo not given in full)
inactive: [2] | [3] | [4]
active: [1] 20.2 µM

CC(C)CC(=O)OC1OC=C(CO[C@@H]2O[C@H](CO)[C@@H](O)[C@H](O)[C@H]2O)C2CC(O)C(O)(CO)C12 (stereo not given in full)
inactive: [1] | [2] | [3] | [4]
